The text below walks through data of article PMC7862700, “An all-to-all approach to the identification of sequence-specific readers for epigenetic DNA modifications on cytosine”.

Common to all, as to assay: DAPPL (digital affinity profiling via proximity ligation, sequencing); 10 mM Tris-HCl pH 7.5, 50 mM NaCl, 1 mM DTT, 4% glycerol, room temperature, 30 min; GST-TFs on glutathione beads, 16-mer random dsDNA library, 0.1% formaldehyde crosslink after washing; high values mean tight binding
For test [1], the target named is T1, FEV (Homo sapiens, UniProt Q99581 1-238).
T1 sequence: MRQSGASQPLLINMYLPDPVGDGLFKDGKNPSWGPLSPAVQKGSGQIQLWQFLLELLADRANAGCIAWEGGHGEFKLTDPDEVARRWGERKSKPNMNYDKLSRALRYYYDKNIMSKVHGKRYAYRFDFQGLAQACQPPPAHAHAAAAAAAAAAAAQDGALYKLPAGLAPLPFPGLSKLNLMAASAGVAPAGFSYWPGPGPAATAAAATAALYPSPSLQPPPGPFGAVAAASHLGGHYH
Conditions: protein: recombinant; tags: N-terminal GST; dsDNA, one strand shown. Put shortly: (§1)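 In yeast, human transcription factors were expressed with a GST fusion, then pulled down on glutathione beads and given DNA barcodes. Pooled with a tag-only sample, they were exposed to 200 nmole of a 16-mer random double-stranded DNA library (Tris/NaCl/DTT/glycerol buffer, room temperature, 30 min), washed, crosslinked with 0.1% formaldehyde, proximity-ligated using BsaI/T4 ligase for 1 h at 37 °C, PCR-amplified and read on an Illumina NextSeq500. Each hexamer's frequency of reads for a factor, divided by the matching frequency for the tag-only sample, gives the binding signal.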

Test [2] deals with ETV5 (Homo sapiens, UniProt P41161 1-510). Conditions: protein: recombinant; tags: N-terminal GST; dsDNA, one strand shown. In a few lines:
as §1

For test [3], the target named is HSF1 (Homo sapiens, UniProt Q00613 1-529). Conditions: protein: recombinant; tags: N-terminal GST; chain copies: 3; dsDNA, one strand shown. In a few lines:
as §1

In test [4] the target is T2, SPIC (Homo sapiens, UniProt Q8N5J4 1-248).
T2 sequence: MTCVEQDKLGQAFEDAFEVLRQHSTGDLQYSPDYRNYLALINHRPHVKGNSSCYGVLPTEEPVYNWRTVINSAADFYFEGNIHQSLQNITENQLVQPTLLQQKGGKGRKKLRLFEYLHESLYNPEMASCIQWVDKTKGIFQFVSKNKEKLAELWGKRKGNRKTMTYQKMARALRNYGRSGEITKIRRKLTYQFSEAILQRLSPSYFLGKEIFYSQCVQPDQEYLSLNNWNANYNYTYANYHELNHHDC
Conditions: protein: recombinant; tags: N-terminal GST; dsDNA, one strand shown. Put shortly:
as §1

For test [5], the target named is ELF4 (Homo sapiens, UniProt Q99607 1-663). Conditions: protein: recombinant; tags: N-terminal GST; dsDNA, one strand shown. In a few lines: as §1
In test [6] the target is T3, ELK4 (Homo sapiens, UniProt P28324-2 1-405).
T3 sequence: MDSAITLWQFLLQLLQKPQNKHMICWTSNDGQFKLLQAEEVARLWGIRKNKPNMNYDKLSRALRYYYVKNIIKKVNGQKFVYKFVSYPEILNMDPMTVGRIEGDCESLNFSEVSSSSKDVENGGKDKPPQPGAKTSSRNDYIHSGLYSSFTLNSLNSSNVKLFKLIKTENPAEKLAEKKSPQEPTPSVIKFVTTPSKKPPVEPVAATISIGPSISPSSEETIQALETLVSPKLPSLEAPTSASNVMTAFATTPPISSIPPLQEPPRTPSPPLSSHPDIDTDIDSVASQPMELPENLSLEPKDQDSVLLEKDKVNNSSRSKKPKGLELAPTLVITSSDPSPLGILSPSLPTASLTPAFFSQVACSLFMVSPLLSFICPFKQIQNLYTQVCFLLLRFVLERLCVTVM
Conditions: protein: recombinant; tags: N-terminal GST; dsDNA, one strand shown. In a few lines: as §1

In test [7] the target is T4, ETV2 (Homo sapiens, UniProt O00321 1-342).
T4 sequence: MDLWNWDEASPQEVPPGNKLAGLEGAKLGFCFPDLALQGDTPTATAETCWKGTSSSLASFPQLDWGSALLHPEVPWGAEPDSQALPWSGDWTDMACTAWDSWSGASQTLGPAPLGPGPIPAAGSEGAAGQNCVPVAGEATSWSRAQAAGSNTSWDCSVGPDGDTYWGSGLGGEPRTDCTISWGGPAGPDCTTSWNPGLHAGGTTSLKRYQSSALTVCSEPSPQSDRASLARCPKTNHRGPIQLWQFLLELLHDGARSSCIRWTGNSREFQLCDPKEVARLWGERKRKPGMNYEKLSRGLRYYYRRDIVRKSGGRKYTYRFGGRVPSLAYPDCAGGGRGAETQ
Conditions: protein: recombinant; tags: N-terminal GST; dsDNA, one strand shown. In a few lines:
as §1

In test [8] the target is T5, ELF3 (Homo sapiens, UniProt P78545 1-371).
T5 sequence: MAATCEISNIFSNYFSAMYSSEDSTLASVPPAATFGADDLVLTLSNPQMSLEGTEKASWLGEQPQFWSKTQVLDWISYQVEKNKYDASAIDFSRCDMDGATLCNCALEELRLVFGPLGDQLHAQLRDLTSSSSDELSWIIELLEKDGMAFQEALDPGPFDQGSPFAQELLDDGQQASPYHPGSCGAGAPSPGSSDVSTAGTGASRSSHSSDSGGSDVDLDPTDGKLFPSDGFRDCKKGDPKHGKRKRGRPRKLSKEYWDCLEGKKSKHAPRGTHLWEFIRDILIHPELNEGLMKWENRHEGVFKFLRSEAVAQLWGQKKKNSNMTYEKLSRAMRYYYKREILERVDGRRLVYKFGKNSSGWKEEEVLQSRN
Conditions: protein: recombinant; tags: N-terminal GST; dsDNA, one strand shown. Put shortly: as §1

For test [9], the target named is CRX (Homo sapiens, UniProt O43186 1-299). Conditions: protein: recombinant; tags: N-terminal GST; dsDNA, one strand shown. In a few lines: as §1
Test [10] deals with ETV1 (Homo sapiens, UniProt P50549 1-477). Conditions: protein: recombinant; tags: N-terminal GST; dsDNA, one strand shown. Put shortly: as §1
Test [11] addresses T6, ERF (Homo sapiens, UniProt P50548 1-548).
T6 sequence: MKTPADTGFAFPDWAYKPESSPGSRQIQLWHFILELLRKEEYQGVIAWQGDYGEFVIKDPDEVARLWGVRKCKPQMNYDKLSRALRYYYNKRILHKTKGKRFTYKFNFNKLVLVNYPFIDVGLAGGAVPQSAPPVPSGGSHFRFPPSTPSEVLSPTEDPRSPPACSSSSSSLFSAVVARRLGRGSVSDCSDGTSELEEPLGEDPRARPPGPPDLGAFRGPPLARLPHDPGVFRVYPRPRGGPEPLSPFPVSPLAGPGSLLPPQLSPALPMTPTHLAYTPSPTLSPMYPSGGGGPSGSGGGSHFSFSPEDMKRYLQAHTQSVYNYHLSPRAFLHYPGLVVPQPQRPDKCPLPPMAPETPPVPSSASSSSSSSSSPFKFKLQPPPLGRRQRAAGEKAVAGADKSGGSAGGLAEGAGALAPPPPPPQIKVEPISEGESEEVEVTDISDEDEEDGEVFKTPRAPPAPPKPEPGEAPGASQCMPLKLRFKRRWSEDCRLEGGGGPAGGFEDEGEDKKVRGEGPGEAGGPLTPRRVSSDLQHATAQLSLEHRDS
The settings on record: protein: recombinant; tags: N-terminal GST; dsDNA, one strand shown. Put shortly: as §1

For test [12], the target named is T7, ETV3L (Homo sapiens, UniProt Q6ZN32 1-361).
T7 sequence: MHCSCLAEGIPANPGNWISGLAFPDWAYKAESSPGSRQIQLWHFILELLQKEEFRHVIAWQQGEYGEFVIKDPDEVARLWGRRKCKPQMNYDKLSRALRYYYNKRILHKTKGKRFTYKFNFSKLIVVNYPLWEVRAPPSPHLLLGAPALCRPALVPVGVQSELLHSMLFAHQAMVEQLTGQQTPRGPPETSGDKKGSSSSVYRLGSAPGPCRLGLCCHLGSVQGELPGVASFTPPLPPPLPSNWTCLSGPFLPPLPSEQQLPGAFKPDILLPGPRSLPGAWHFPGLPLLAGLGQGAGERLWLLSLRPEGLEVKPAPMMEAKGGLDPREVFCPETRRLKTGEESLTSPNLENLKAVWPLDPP
Conditions: protein: recombinant; tags: N-terminal GST; dsDNA, one strand shown. In a few lines:
as §1

Test [13] concerns the target T8, ETS2 (Homo sapiens, UniProt P15036 1-469).
T8 sequence: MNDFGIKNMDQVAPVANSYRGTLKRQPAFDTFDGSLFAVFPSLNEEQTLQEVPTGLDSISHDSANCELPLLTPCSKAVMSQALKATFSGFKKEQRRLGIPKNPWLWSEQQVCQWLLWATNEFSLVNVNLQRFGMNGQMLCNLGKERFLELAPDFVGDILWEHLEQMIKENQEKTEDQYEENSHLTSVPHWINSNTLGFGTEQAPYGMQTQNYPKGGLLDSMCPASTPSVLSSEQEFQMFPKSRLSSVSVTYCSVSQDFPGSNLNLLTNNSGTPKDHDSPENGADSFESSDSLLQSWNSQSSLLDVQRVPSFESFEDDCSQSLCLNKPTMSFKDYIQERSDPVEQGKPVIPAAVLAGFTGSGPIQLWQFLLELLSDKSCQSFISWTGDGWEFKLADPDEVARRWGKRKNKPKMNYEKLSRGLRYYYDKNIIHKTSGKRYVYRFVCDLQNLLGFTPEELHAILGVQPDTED
Conditions: protein: recombinant; tags: N-terminal GST; dsDNA, one strand shown. In a few lines: as §1

The target in test [14] is T9, SPDEF (Homo sapiens, UniProt O95238 1-335).
T9 sequence: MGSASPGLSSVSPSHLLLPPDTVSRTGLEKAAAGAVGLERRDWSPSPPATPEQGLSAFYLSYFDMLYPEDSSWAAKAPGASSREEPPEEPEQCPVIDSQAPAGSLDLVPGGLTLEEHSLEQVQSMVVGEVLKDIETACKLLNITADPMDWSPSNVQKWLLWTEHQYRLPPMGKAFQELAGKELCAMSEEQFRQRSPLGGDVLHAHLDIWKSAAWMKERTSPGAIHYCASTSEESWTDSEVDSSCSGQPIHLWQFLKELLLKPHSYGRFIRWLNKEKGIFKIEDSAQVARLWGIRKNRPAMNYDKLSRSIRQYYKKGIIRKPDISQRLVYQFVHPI
The settings on record: protein: recombinant; tags: N-terminal GST; dsDNA, one strand shown. Put shortly:
as §1

Test [15] deals with T10, ETV7 (Homo sapiens, UniProt Q9Y603 1-341).
T10 sequence: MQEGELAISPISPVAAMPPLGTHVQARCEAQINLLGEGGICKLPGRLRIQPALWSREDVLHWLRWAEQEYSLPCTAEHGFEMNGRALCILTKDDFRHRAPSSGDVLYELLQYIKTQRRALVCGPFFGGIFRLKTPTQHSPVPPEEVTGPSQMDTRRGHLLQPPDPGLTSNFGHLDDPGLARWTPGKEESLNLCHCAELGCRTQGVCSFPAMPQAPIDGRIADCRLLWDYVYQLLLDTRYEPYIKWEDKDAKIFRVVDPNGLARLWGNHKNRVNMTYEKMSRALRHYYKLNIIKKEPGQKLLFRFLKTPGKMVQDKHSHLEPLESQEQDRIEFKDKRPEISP
The settings on record: protein: recombinant; tags: N-terminal GST; dsDNA, one strand shown. Put shortly: as §1

The target in test [16] is T11, ELF5 (Homo sapiens, UniProt Q9UKW6-2 1-255).
T11 sequence: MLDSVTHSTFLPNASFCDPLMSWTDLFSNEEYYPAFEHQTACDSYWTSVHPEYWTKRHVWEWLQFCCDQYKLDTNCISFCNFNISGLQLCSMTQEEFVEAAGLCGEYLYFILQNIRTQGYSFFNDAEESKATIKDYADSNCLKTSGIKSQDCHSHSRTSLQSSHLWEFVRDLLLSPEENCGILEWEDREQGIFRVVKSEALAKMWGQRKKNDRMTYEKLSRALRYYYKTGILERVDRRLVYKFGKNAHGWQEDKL
Conditions: protein: recombinant; tags: N-terminal GST; dsDNA, one strand shown. Put shortly:
as §1

The target in test [17] is T12, ETV3 (Homo sapiens, UniProt P41162-2 1-143).
T12 sequence: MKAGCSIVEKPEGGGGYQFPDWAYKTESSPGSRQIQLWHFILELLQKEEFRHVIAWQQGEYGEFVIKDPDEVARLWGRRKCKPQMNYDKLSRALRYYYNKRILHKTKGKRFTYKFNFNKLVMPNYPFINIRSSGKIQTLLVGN
Conditions: protein: recombinant; tags: N-terminal GST; dsDNA, one strand shown. Put shortly:
as §1

Test [18] deals with ETV6 (Homo sapiens, UniProt P41212 1-452). Conditions: protein: recombinant; tags: N-terminal GST; dsDNA, one strand shown. In a few lines: as §1
Chain of ETV6 (P41212 whole entry): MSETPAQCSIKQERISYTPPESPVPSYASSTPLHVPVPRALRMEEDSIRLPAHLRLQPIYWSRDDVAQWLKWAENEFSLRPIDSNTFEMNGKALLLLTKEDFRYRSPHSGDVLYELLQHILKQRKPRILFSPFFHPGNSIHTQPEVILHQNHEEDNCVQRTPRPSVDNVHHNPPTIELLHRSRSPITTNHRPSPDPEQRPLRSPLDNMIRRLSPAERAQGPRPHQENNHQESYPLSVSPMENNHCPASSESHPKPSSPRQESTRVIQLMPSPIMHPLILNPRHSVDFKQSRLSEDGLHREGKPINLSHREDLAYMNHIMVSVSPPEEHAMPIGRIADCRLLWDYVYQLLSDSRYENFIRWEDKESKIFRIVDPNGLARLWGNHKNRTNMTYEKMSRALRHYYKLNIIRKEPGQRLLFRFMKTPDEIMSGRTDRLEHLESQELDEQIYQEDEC

Chain of HSF1 (Q00613 whole entry): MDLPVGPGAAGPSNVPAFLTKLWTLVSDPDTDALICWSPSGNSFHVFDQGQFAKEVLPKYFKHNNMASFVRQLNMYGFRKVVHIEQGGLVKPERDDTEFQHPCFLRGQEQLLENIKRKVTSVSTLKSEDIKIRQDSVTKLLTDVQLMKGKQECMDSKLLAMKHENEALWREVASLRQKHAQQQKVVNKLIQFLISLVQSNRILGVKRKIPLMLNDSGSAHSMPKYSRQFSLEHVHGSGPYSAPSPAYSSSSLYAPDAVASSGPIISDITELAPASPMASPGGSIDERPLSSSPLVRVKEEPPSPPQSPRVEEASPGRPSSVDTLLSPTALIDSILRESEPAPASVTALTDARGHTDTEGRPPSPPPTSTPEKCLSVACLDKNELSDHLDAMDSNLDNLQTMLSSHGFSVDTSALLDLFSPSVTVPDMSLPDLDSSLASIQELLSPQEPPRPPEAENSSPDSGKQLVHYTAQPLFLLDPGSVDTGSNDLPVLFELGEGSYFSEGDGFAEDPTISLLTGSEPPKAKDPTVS
Chain of ETV5 (P41161 whole entry): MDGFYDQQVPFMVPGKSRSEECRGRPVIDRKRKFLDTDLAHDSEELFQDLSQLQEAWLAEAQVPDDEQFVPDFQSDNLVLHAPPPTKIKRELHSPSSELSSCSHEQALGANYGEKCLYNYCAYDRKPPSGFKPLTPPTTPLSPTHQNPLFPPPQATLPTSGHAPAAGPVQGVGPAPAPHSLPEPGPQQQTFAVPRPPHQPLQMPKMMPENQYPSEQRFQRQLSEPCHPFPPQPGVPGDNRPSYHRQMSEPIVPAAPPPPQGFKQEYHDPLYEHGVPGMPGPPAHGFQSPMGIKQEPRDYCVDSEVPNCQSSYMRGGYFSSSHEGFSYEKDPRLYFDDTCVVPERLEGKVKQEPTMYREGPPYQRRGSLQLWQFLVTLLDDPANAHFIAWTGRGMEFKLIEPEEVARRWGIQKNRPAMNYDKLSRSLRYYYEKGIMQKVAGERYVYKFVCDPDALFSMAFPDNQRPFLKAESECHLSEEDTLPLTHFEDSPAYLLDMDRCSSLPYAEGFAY
Chain of CRX (O43186 whole entry): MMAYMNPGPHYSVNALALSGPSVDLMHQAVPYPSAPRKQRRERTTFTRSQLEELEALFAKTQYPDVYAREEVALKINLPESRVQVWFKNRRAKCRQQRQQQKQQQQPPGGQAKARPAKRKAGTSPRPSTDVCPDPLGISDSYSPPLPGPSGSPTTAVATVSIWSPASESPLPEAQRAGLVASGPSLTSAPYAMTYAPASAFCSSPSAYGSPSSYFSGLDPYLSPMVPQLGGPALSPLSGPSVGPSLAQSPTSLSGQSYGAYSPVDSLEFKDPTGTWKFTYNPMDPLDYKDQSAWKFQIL
Chain of ETV1 (P50549 whole entry): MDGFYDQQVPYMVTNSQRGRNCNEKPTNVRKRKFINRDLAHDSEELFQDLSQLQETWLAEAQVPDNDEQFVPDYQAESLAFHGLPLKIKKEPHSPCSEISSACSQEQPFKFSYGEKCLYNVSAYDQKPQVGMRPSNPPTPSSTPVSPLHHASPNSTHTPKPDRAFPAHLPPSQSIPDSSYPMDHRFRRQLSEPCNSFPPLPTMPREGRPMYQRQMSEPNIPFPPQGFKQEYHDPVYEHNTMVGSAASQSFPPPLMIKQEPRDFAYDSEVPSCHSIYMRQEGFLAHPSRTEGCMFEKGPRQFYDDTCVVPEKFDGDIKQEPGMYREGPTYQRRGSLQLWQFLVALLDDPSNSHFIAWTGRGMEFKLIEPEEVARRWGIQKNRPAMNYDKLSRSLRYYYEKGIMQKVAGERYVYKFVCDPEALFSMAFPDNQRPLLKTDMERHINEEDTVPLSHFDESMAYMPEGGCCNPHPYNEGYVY
Chain of ELF4 (Q99607 whole entry): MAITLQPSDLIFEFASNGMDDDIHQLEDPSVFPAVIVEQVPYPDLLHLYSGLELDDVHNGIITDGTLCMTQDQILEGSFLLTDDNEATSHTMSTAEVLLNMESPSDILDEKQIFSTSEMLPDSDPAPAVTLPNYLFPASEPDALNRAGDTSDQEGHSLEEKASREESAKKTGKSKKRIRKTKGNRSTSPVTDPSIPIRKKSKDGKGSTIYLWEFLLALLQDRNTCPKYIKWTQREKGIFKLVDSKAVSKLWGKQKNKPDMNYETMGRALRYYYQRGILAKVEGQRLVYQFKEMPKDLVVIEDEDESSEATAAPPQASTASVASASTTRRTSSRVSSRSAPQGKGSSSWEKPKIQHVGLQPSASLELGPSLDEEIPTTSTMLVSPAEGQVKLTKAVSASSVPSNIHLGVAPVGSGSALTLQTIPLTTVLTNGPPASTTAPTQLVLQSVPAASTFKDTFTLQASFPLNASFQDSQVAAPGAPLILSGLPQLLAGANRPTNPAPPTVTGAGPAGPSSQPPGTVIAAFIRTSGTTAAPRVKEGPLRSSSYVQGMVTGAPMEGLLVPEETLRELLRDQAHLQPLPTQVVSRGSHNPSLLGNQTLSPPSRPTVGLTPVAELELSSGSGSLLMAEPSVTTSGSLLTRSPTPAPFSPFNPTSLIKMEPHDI

As to AAATCC, the binding signal in test [1] was 2.56 fold enrichment (6-mer frequency, TF over GST control); in test [2] it was 1.64 fold enrichment (6-mer frequency, TF over GST control); in [3] it was 1.9 fold enrichment (6-mer frequency, TF over GST control); in test [4] it was 1.5 fold enrichment (6-mer frequency, TF over GST control); in [5] it was 1.51 fold enrichment (6-mer frequency, TF over GST control); in test [6], 1.47 fold enrichment (6-mer frequency, TF over GST control). Further, the binding signal in test [7] is 1.45 fold enrichment (6-mer frequency, TF over GST control); in test [8], 1.34 fold enrichment (6-mer frequency, TF over GST control); in test [9], 2.53 fold enrichment (6-mer frequency, TF over GST control); in [10] it was 1.58 fold enrichment (6-mer frequency, TF over GST control); in test [11], 1.48 fold enrichment (6-mer frequency, TF over GST control); in test [12], 1.47 fold enrichment (6-mer frequency, TF over GST control). In addition, the binding signal in test [13] is 1.62 fold enrichment (6-mer frequency, TF over GST control); in test [14], 2.08 fold enrichment (6-mer frequency, TF over GST control); in test [15], 1.61 fold enrichment (6-mer frequency, TF over GST control); in [16], 1.75 fold enrichment (6-mer frequency, TF over GST control); in [17] it was 1.49 fold enrichment (6-mer frequency, TF over GST control); in [18], 1.6 fold enrichment (6-mer frequency, TF over GST control).
